High-throughput results from PubChem BioAssay.
The sample as a whole holds a higher share of hits than the screen did.
Sfp PPTase inh – inhibitors of Bacillus subtilis Sfp phosphopantetheinyl transferase | Q9F4F7 | Biochemical Sfp PPTase activity, qHTS | Potency, µM, for inactives: largest response in the series, negative = inhibition, most hits filed as inhibitors | 3.5% of 310,000 active;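 further: the enzyme is Sfp with the accession as filed and its product quenches rhodamine fluorescence; 0% = enzyme reaction without inhibitor and -100% = no enzyme wells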
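With Hepes-Na pH 7.6 buffer containing 10 mM MgCl2, Sfp (15 nM) modified BHQ-2-YbbR (12.5 uM) using rhodamine-CoA (5 uM). Two reads 30 minutes apart at 525/598 nm yielded each well's rate.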
ALOX12 inh – ALOX12 (human) lipoxygenase inhibition | 1.1% of 580,000 active | purified 12hLO, xylenol orange hydroperoxide absorbance | Potency, µM (titrated, usually from 108 µM), without a hit: at the highest dose activity change, negative = inhibition, hits mostly inhibitors; further: on the % scale 0 is the no-effect control and ±100 the full control effect
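Purified human 12hLO (150 nM final) in 25 mM Hepes, 0.01% Triton X-100, pH 7.0 was preincubated 15 min at room temperature with compound. Then 40 uM arachidonic acid was added, 30 min. Hydroperoxide was read by Fe-XO absorbance ratio 573/405 nm.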
G9a inh – G9a (human) methyltransferase inhibition. Q96KQ7. G9a H3K9 monomethylation, AlphaScreen, 2 h. Potency, µM (doses to about 102 µM), without a hit: at the top dose activity, negative = inhibition, usual class: inhibitors. 8.8% of 350,000 active. AID 504332; further: on the % scale 0 is the no-effect control and ±100 the full control effect; nearly all actives have a fitted effect of over 75% in size
Target sequence (Q96KQ7 913-1193 limits assumed): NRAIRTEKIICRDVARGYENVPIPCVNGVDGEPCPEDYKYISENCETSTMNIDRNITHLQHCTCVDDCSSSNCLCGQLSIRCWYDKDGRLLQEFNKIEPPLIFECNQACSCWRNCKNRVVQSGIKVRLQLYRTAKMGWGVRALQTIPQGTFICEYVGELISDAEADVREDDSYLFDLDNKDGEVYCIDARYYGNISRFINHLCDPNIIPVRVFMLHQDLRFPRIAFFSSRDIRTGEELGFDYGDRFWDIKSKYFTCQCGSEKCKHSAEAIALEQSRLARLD
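Readings reflect AlphaScreen signal from monomethyl-H3K9 antibody detection. HMT at 20 nM; substrate b-H3K9 500 nM; cofactor SAM 20 uM; 2 h RT reaction; compounds tested as titrations in qHTS with 15 min preincubation.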
GRP78 ERSR act – ER stress response induction in glioma | Potency, µM, for inactives: top-dose activation, most hits filed as activators | 0.02% of 420,000 active | U87-MG GRP78 promoter luciferase reporter, 16 h; further: series mostly up to about 76 µM; % of control where 0% means no effect; nearly all actives have a fitted effect of over 35% in size
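Stably transfected U87-MG human glioma cells carrying a GRP78-based luminescent sensor were seeded at 1000 cells/well, pin-dosed with compounds and incubated 16 h. Luciferase reagent was then added, and end-point luminescence was read after 10 min at room temperature.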
VDR inh – vitamin D3 receptor (human) inhibition; Potency, µM, for inactives: max response, negative = inhibition, hits mostly inhibitors; 0.93% of 400,000 active; VDR-SRC2-3 peptide fluorescence polarization, 2 h; AID 504847; further: on the % scale 0 is the no-effect control and ±100 the full control effect
Target sequence (P11473 whole entry, looked up): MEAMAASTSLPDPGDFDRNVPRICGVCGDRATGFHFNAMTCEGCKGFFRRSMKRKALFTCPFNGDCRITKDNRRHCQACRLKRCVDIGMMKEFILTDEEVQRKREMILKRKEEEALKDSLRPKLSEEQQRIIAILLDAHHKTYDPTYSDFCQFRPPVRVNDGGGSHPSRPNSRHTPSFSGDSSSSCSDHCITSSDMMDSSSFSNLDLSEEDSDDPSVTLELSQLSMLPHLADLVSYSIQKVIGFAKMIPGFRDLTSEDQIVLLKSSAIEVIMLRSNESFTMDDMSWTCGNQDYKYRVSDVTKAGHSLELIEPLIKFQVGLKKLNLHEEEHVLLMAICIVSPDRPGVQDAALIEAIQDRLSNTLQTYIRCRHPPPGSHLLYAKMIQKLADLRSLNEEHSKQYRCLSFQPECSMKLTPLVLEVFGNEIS
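FP read-out; VDR + SRC2-3 coactivator peptide; 23 nl compound by pintool; 2 h RT incubation; reagents held at 4 deg C, protected from light.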
Numbers without * were called inactive; i = inactive; ? = inconclusive; · = no result given; ! = not confirmed by another sample; [ ] = dose if it differs, or a comment. The call rests on the fitted dose curve; in most records, active means well fitted curve in the direction sought with a large enough effect; inconclusive means small, poorly fitted or top-dose-only effect, or another doubt; inactive means no such curve, though single readings can be large; an effect the other way counts as inactive or inconclusive. Potency means the concentration at half of the fitted maximal effect.

SMILES	Sfp PPTase inh	ALOX12 inh	G9a inh	GRP78 ERSR act	VDR inh
Cc1cc(-c2cccc([N+](=O)[O-])c2)nc2ccccc12	-18%	-27%	13µM*	2%	-7%
C=CCSc1nc2c(c(=O)[nH]c(=O)n2C)n1CC(=C)C	·	6%	·	·	·
Fc1ccc(-c2csc(SCc3ccccc3F)n2)cc1	·	96%	·	·	·
O=C(COC(=O)C1C=CCCC1)c1ccc(Cl)cc1 (configuration not stated)	·	3%	·	·	·
Cc1ccc(C(=O)Nc2nc(-c3ccccn3)cs2)o1	-8%	6%	?	4%	1%
O=C(CN1CCN(C2CCCCC2)CC1)c1ccc2cc[nH]c2c1	4%	-6%[57.4 µM]	28µM*	-2%	2%
CCOc1cc2ccccc2cc1C(=O)Nc1nnc(C)s1	·	8%	·	·	·
Cc1ccc(C2NC(=O)N(CC(=O)Nc3ccc(Br)c(C)c3)C3=C2C(=O)OC3)cc1 (configuration not stated)	·	8.9µM*	·	·	·
O=C(CNCC1CCCO1)Nc1ccccc1-n1cccc1 (configuration not stated)	-25%	?	8.9µM*	-1%	7%
COC(=O)c1ccc(O)c(Br)c1	·	24%	·	·	·
COc1ccc(NC(=O)/C(C#N)=C\c2ccc(N3CCOCC3)o2)cc1	-10%	-28%	?	-3%	-5%
BrC(=C\c1ccccc1)/C=N/N1CCN(c2ccccc2)CC1	45µM*	?	20µM*	9%	79µM*
CC(C)(C)n1cnc2cc(NCc3ccccc3O)ccc21	-2%	i	-7%	2%	-4%
N#Cc1ccc(Oc2ccc(-c3nc4ccccc4nc3-c3ccccc3)cc2)cc1C#N	6%	-1%	13%[59 µM]	-3%	4%
CC(=O)c1ccc(-c2ccc(C(=O)N3CCCc4ccccc43)o2)cc1	-7%	-7%	45µM*	3%	-4%
CCc1ccc2c(CN(C)CCOc3ccccc3F)cc(=O)oc2c1	·	-15%	·	·	·
CCOC(=O)C1CCCN(C(=O)/C(=C/c2ccco2)NC(=O)c2ccccc2)C1 (configuration not stated)	?	-15%	40µM*	-1%	-15%
Nc1ccc2nn(-c3ccccc3)nc2c1	-17%	?	·	-3%	-8%
COc1ccc(-c2cc(C(=O)N3CCN(c4ccccc4)CC3)c3ccccc3n2)cc1	8%	-11%	40µM*	1%	-24%
O=S(=O)(NC1=NCN(CCc2ccccc2)CN1)c1ccc(Br)cc1	·	8%	·	·	·
CCOC(=O)C1=C(C)N(CCCCCC(=O)O)C(=O)NC1c1ccc(Br)cc1 (configuration not stated)	14%	-16%	50µM*	-2%	-4%
CCN(CCC(=O)Nc1cc(OC)cc(OC)c1)Cc1ccccc1	45µM*	-19%	45µM*	-4%	-4%
COc1cccc(NC(=O)c2c(-c3ccccc3)oc3ccc(OC)cc23)c1	·	27%	·	·	·
CCN1CCN(c2ccc(S(=O)(=O)N3CCCCC3)cc2NC(=O)COc2ccccc2)CC1	·	?	50µM*	-3%	?
O=C(NCc1cccs1)C(Cc1ccccc1)n1cccc1 (configuration not stated)	-6%	19%	45µM*	0%	1%
SMILES	Sfp PPTase inh	ALOX12 inh	G9a inh	GRP78 ERSR act	VDR inh
Cc1ccc(S(=O)(=O)c2[nH]c(-c3ccccc3)nc2SCCC(=O)O)cc1	·	1%	?	-4%	13%
O=C(C[n+]1cc(-c2ccccc2)n2c1CCCCC2)c1ccc(Cl)cc1	4%	-3%	-9%[59 µM]	-4%	-3%
Nc1ccc2nn(-c3cccc4ccccc34)nc2c1	-3%	9%	17%[59 µM]	-10%	-15%
CCN(CC)C(=O)CS(=O)(=O)CC(=O)Nc1cc(OCCOC)c(Cl)cc1Cl	13%	-26%	50µM*	-3%	19%
CCC(=O)NC1=C(Nc2ccc(N)cc2)C(=O)c2ccccc2C1=O	-1%	2%	50µM*	-10%	-11%
O=C(NN1C(=O)C2C3C=CC(O3)C2C1=O)c1cccc(Br)c1 (configuration not stated)	40µM*	3%	?	2%	16%
CC(/C=C1\SC(=S)N(CC(=O)N2CCN(c3ccccc3)CC2)C1=O)=C\c1ccccc1	20%	1%	-11%[59 µM]	5%	-3%
Cc1ccc(NC(=O)c2cc(S(=O)(=O)N(C)C)ccc2N2CCCC2)cc1S(=O)(=O)N(C)C	·	-27%	?	32µM*	-7%
O=C(NC(=S)Nc1ccc2c(c1)OCCO2)c1ccco1	2%	-19%	71µM*	-5%	-5%
CCCCN(CC)C(=O)CCNC(=O)Cn1cnc2sc3c(c2c1=O)CCCC3	·	4%	·	·	·
Cc1ccsc1/C=C/C(=O)c1ccc(C2CCCCC2)cc1	·	3%	·	·	·
CCOC(=O)c1c(-c2ccccc2)csc1/N=C/C1C(=O)CCCC1=O	-25%	6%	-21%[59 µM]	-4%	-9%
Cc1cc(OCCCn2ccnc2)ccc1[N+](=O)[O-]	?	-19%	·	1%	18%
COc1ccccc1CCNC(=O)Cn1nc(C(N)=O)c2ccccc2c1=O	·	-7%	·	·	·
CCCc1ccc(S(=O)(=O)N2CCN(Cc3ccco3)CC2)cc1	2%	-6%	·	-3%	2%
Cc1ccc2c(c1)c(CC(NC(=O)c1ccccc1Oc1ccccc1)C(=O)O)cn2C(=O)OCc1ccccc1 (configuration not stated)	-18%	·	·	2%	32µM*
Cc1nn(C)c(Sc2ccccc2N)c1[N+](=O)[O-]	3.5µM*	?	7.9µM*	0%	?
Clc1ccc(CNCc2ccccc2Cn2cncn2)c(Cl)c1	·	45µM*	·	·	·
COc1cccc(CN2CCNC(=O)C2CC(=O)NCC(N)=O)c1OC (configuration not stated)	·	17%	·	·	·
Fc1ccccc1-n1c(-c2ccc3ccccc3n2)n[nH]c1=S	-27%	?	-138%[59 µM]	2%	-2%
O=[N+]([O-])c1ccc(Nc2ccccc2)c2nonc12	-8%	3%	45µM*	-6%	3%
O=C1/C(=C/c2ccc3ccccc3c2)COc2ccccc21	·	-4%	·	·	·
Cc1ccc(Nc2ncccc2C(N)=O)cc1[N+](=O)[O-]	-11%	-16%	35µM*	7%	-10%
COc1ccc(C(=O)Nc2ccccc2C(=O)Nc2ccncc2)cc1	6%	32%	45µM*	4%	-2%
COc1cc(/C=N/NC(=O)CSc2n[nH]c(=O)[nH]c2=O)cc(OC)c1O	5%	-21%	35µM*	2%	-11%
N#Cc1ccccc1S(=O)(=O)N1CCN(c2nc(-c3cccnc3)nc3ccccc23)CC1	·	-20%	50µM*	-4%	-7%
Cc1cc(C)c(-c2cc(NC(=O)COC(=O)c3ccc(C#N)cc3)n(-c3ccccc3)n2)cc1C	14%	-21%	32µM*	-2%	24%
CN(C)CCCN=Cc1c(O)n(Cc2ccccc2)c(=O)c2ccccc12	-7%	130%	-63%[59 µM]	-7%	5%
